ChEMBL document CHEMBL4513216, “Probing the Open Global Health Chemical Diversity Library for Multistage-Active Starting Points for Next-Generation Antimalarials” (ACS Infect Dis, 2020)
The whole screen tested about 69,000 compounds, of which about 8,600 (12%) showed an effect of 50% or more. What follows is part of a selection rich in strong results, with near analogues and random picks from the rest.

System: Plasmodium berghei
Assay: Screen against P. berghei liver stage (PbLuc), transformed with Luciferase, at 10uM
Assay type: functional, HepG2
Conditions: tested at 10 uM

Compared with OCc1cn(Cc2cccc(C(F)(F)F)c2)nn1, CN(CCC(F)(F)F)C(=O)c1nc(S(C)(=O)=O)n2ccccc12 is higher in INHIBITION: -5.1% for the first, 12.6% for the second.

First: CCN(Cc1cnn(C)c1)C(=O)c1ccc(C)c(N2CCNC2=O)c1
Second: Cc1ccc(C(=O)N(C)CCCc2cnn(C)c2)cc1N1CCNC1=O
The INHIBITION of the first is lower: 28.2% for the first, 58.8% for the second.

Compared with CN(Cc1cnn(C)c1)C(=O)c1ccc(Cl)c(N2CCNC2=O)c1, CN(CCNC(=O)Nc1cnn(C)c1)Cc1ccc(F)cc1 is higher in INHIBITION: 18.4% for the first, 49.3% for the second.

Going from O=C(NC1CCN(c2ncccc2F)C1)c1cccc(-n2ccnn2)c1 (stereo not given) to CC1CCCCN1CCNC(=O)c1ccn(-c2cccc(F)c2)n1 (stereo not given), the INHIBITION rises from -20.8% to 16.8%.

Going from C1CC(CN2C[C@@H]3CC[C@H]2CN(Cc2noc(C4CCCC4)n2)C3)C1 to Cn1ccc(CN2CCC(COC3CCCC3)CC2)cc1=O, the INHIBITION rises from 18.6% to 58%.

First: CC(NCCN1CCC(N(C)C)CC1)c1ccc(F)cc1N(C)C (stereo not given)
Second: CC(NCCCN1CCCC1=O)c1ccc(F)cc1N(C)C (stereo not given)
The INHIBITION of the first is higher: 40.6% for the first, -2.75% for the second.

First: CNC(=O)c1cccc(CNC(C)c2cc(Cl)ccc2OC)c1 (stereo not given)
Second: CNC(=O)c1cccc(CNC(C)c2cc(C)ccc2OC(F)F)c1 (stereo not given)
The INHIBITION of the first is lower: 18.9% for the first, 51.5% for the second.

First: CNC(=O)c1cccc(CCNS(C)(=O)=O)c1
Second: CNC(=O)c1cccc(CNC(C)c2ccc(F)cc2N(C)C)c1 (stereo not given)
The INHIBITION of the first is lower: 21.3% for the first, 66.8% for the second.

Going from O=S(=O)(NC[C@]12COC[C@H]1CN(c1ncc(F)cn1)C2)C1CC1 to O=C(NCCO)C1CN(c2cncnc2)CCO1 (stereo not given), the INHIBITION rises from -15.6% to 3.91%.

First: CCOC(CC)C(=O)NCCC(=O)N1CCN(c2ncccn2)CC1 (stereo not given)
Second: CN(Cc1nccn1C)C1CCN(CCc2ccccn2)CC1
The INHIBITION of the first is lower: -18.2% for the first, -3.2% for the second.

Going from COc1ccc2nc(NC(=O)c3c(C(=O)O)cnn3C)sc2c1 to COc1ccc(NC(=O)N2CCCC2c2ccco2)c(OC)c1 (stereo not given), the INHIBITION rises from 28.7% to 41.5%.

Going from CC(CNCc1ccc2c(c1)n(C)c(=O)n2C)Oc1ccccn1 (stereo not given) to COc1ccc(CN(Cc2ccccn2)Cc2cncn2C)cc1, the INHIBITION rises from -8.51% to 23.9%.

Compared with Cc1ccccc1C1CCN(CCn2cc(-c3cccc(O)c3)nn2)C1 (stereo not given), Cc1ccccc1C1CCN(CCn2cc(-c3nccs3)nn2)C1 (stereo not given) is lower in INHIBITION: 59.3% for the first, 4.15% for the second.

Compared with Cc1ccccc1C1CCN(CCn2cc(-c3nccn3C)nn2)C1 (stereo not given), Cc1cccc(C)c1OC1CCN(Cc2ccn(C)c(=O)c2)CC1 is higher in INHIBITION: 28% for the first, 58% for the second.

Going from Cc1noc(OCC(=O)N2CCCCC2C)n1 (stereo not given) to CN(C)[C@@H]1CCN(C(=O)NC2CCCC2)[C@H]1Cc1ccncc1, the INHIBITION rises from -26.4% to 23.3%.

Going from Cn1ccc(CN2CCC(CO)CC2)cc1=O to Cn1ccc(CN2CCC(Oc3ccccc3)CC2)cc1=O, the INHIBITION rises from -10.8% to 25.6%.

Going from COc1ccc(OC2CCN(Cc3ccn(C)c(=O)c3)CC2)cc1 to Cn1ccc(CN2CCC(OCc3ccccc3)CC2)cc1=O, the INHIBITION falls from 45.7% to 3.15%.

Going from O=c1[nH]c(N2CCCCC2)nc2c1CCN(Cc1cccnc1)C2 to CC(C)N(C)Cc1cn2c(n1)CN(Cc1ccsc1)CC2, the INHIBITION falls from 8.72% to -14.9%.

Going from CCn1c(=O)c2cc(S(N)(=O)=O)ccc2n(CC)c1=O to O=S(=O)(CCNCCn1cccn1)c1ccccc1, the INHIBITION rises from 2.84% to 19.8%.

First: Cc1cc(CN2CCCC(Cn3cncn3)C2)on1 (stereo not given)
Second: Cc1cc(-c2cnc(NC3CCCC3)nc2-c2ccoc2)on1
The INHIBITION of the first is lower: 35.3% for the first, 41.2% for the second.

Going from Cc1nc(CNC(=O)NCc2cccnc2N(C)C)cs1 to CN(CCNC(=O)Nc1nccs1)Cc1ccc(F)cc1, the INHIBITION rises from -27.8% to 2.7%.

Compared with CN(CCNC(=O)Nc1ccn(C)n1)Cc1ccc(F)cc1, Cc1nn(C)cc1CN(Cc1ccccn1)Cc1ccccc1Cl is lower in INHIBITION: 52.7% for the first, 48% for the second.

First: O=C(Nc1nnn[nH]1)c1cc(-c2ccc(Br)s2)n[nH]1
Second: COCCNC(=O)C1CC(=O)N(c2n[nH]c3cccc(F)c23)C1 (stereo not given)
The INHIBITION of the first is higher: 11.3% for the first, -23.7% for the second.

Compared with Cc1noc(C)c1CN(C)C(=O)C1CCCc2ccccc21 (stereo not given), CN(Cc1ccco1)C(=O)C1CCCc2ccccc21 (stereo not given) is higher in INHIBITION: 26.6% for the first, 50.5% for the second.

First: N#CCCN(Cc1ccco1)C(=O)C1CCCc2ccccc21 (stereo not given)
Second: Cc1occc1-c1nc(NC2CCCC2)ncc1-c1ccccn1
The INHIBITION of the first is lower: 24.2% for the first, 62.9% for the second.

Going from Cc1ccoc1C(=O)N1C[C@@H](N2CCN(C)CC2)[C@H]2OCCC[C@H]21 to Cc1cc(-c2cnc(NC3CCCC3)nc2-c2ccoc2C)on1, the INHIBITION rises from -26.5% to 78.5%.

Compared with Cc1cnc(-c2nc(NC3CCCC3)ncc2-c2onc(C)c2C)cn1, Cc1noc(-c2cnc(NC3CC3)nc2-c2ccco2)c1C is higher in INHIBITION: -29.8% for the first, 7.9% for the second.

First: Cc1cc(-c2cnc(NC3CCCCC3)nc2-c2ccco2)on1
Second: Cc1cc(-c2cnc(NC3CCCC3)nc2-c2ccco2)on1
The INHIBITION of the first is higher: 60.5% for the first, -18.9% for the second.

First: Cc1cc(-c2cnc(NC3CC3)nc2-c2ccoc2C)on1
Second: Cc1cc(-c2cnc(NC3CC3)nc2-c2ccc(C)o2)on1
The INHIBITION of the first is higher: 58.1% for the first, 39.2% for the second.

Going from Cc1cc(-c2cnc(NC3CC3)nc2-c2ccoc2)on1 to Cc1cc(-c2cnc(NC3CC3)nc2-c2ccco2)on1, the INHIBITION falls from 3.91% to -21.4%.

Going from Cc1cc(-c2cnc(NC3CCCC3)nc2-c2ccc(C)o2)on1 to Cc1nc(Nc2nnc(C)s2)cc(C2CCCN2C(C)C)n1 (stereo not given), the INHIBITION falls from 11.1% to -15.3%.

Going from CCCOC1CCCN(C(=O)c2cc(CN(CC)CC)c(CC)o2)C1 (stereo not given) to CCn1nc(C)c(CN(CCOC)Cc2ccccn2)c1C, the INHIBITION falls from 18.5% to 4.12%.

First: CCn1nc(C)c(CN(Cc2ccccn2)Cc2ccccc2Cl)c1C
Second: Cc1ncc(CN(Cc2ccccn2)Cc2ccccc2Cl)n1C
The INHIBITION of the first is lower: 50.8% for the first, 69.4% for the second.

Compared with CCn1nc(C)c(CN(CCCN(C)C)Cc2ccccn2)c1C, COCCn1ccnc1CN(Cc1ccccn1)CC(C)C is higher in INHIBITION: -37.4% for the first, 44% for the second.

First: Cn1ccnc1CN(Cc1ccccn1)Cc1ccccc1Cl
Second: COC1CCN(C(=O)Nc2cc(C(F)(F)F)c[nH]c2=O)CC1
The INHIBITION of the first is higher: 79.6% for the first, -111% for the second.
